Among the test systems are T-47D breast; BT-549 breast; MDA-MB-435 melanoma; SW-620 colon; HCT-116 colon; HCC-2998 colon; MCF7 breast; KM12 colon.
Experiment in all cases: NCI-60 one-dose screen, 48 h (100 = growth as untreated, 0 = no growth, -100 = all killed)
Common to all, as to settings: 10 µM unless noted

The source of these data is PubChem BioAssay (NCI).

The structures appear in SMILES notation. Compounds without any hit were thinned out: in the full panel of roughly 83,000, 20% have a hit.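 For each line, cells grew in 96-well plates with the test compound present at a single concentration for 48 hours.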 Values without a mark were called inactive. Activity calls are given as the source filed them. How the source made its calls: active means growth percent below 10; inactive means the rest.

`COc1ccc(C(=O)/C=C/c2c(OC)cc(OC)cc2OC)c(OC)c1`: the growth in the assay with T-47D breast is 19%; in the assay on BT-549 breast, 12.3%; in the assay on MDA-MB-435 melanoma, -20.2% (active); in the assay with SW-620 colon, 16.6%; in the assay with HCT-116 colon, 18.2%; in the assay with HCC-2998 colon it was 41.7%.

As to `CCc1c(Nc2ccc(C)cc2)[nH]c(N)nc1=S`, the growth with T-47D breast is 90.1%; in the assay with BT-549 breast, 100%; with MDA-MB-435 melanoma, 104%; in the assay on SW-620 colon it was 107%; in the assay with MCF7 breast, 91.3%; in the assay on HCT-116 colon, 98.3%. In addition, the growth with KM12 colon is 104%.

Regarding `COc1ccc(-n2cc(-c3cc(OC)c(OC)c(OC)c3)n(C(C)=O)c2=O)cc1`, the growth in the assay with T-47D breast is 77.2%; in the assay on BT-549 breast it was 100%; with MDA-MB-435 melanoma it was 84.3%; in the assay on SW-620 colon, 98.1%; in the assay on HCT-116 colon, 94%; in the assay on HCC-2998 colon it was 108%. The growth with KM12 colon is 85%.

Consider `CN1CCN(c2ccc(NC3=C(Cl)C(=O)c4ncccc4C3=O)cc2C#N)CC1`, for which the growth was -33.3% (active) in the assay with T-47D breast; 96.3% with BT-549 breast; -92.9% (active) in the assay with MDA-MB-435 melanoma; -75.3% (active) with SW-620 colon; -59.9% (active) with MCF7 breast; -56.7% (active) with HCT-116 colon. In the assay on KM12 colon, the growth is 105%.

Turning to `COc1ccc(-c2nc(N/N=C/c3ccco3)nc(N3CCOCC3)c2C#N)cc1`, the growth with T-47D breast was 54.2%; in the assay on BT-549 breast it was 78.5%; in the assay on MDA-MB-435 melanoma, 91.7%; in the assay with SW-620 colon it was 89.8%; with MCF7 breast, 35.2%; with HCT-116 colon, 89.1%. Further, the growth with KM12 colon was 86.7%.

Regarding `O=C(Nc1ccc(Cl)cc1)Nc1ccc(Cl)c(Cl)c1`, the growth was -12.2% (active) in the assay on T-47D breast; 43.3% in the assay on BT-549 breast; 7.4% (active) in the assay on MDA-MB-435 melanoma; 14.4% with SW-620 colon; -4.33% (active) in the assay with MCF7 breast; 5.23% (active) in the assay on HCT-116 colon. Moreover, the growth in the assay on KM12 colon was 6.34% (active).

Regarding `O=C1CCC(NC(=S)Nc2ccccc2)N1` (centres undefined), the growth in the assay with T-47D breast was 103%; in the assay on BT-549 breast it was 114%; with MDA-MB-435 melanoma it was 109%; in the assay with SW-620 colon, 107%; in the assay on MCF7 breast it was 97.3%; in the assay with HCT-116 colon, 97.6%. The growth in the assay with KM12 colon was 98%.

On to `CCC1(CC)NC(=O)c2c(c3ccc(Cl)c(Cl)c3n2C)C1C#N` (centres undefined), for which the growth was 78.5% in the assay with T-47D breast; 90.6% with BT-549 breast; 99.2% in the assay with MDA-MB-435 melanoma; 102% in the assay on SW-620 colon; 97.9% with MCF7 breast; 76.3% in the assay on HCT-116 colon. Further, the growth in the assay with KM12 colon is 99.4%.

As to `O=C(N/N=C/c1ccc(O)c(O)c1)c1sc2ccccc2c1Cl`, the growth in the assay with T-47D breast is 62.3%; in the assay with BT-549 breast it was 84.4%; in the assay on MDA-MB-435 melanoma it was 88.7%; in the assay with SW-620 colon, 75.2%; in the assay on MCF7 breast, 54.4%; in the assay on HCT-116 colon, 80%. Further, in the assay with KM12 colon, the growth was 89%.

For the molecule `CC(O)(CO)c1ccccc1` (centres undefined), the growth was 102% with T-47D breast; 93.6% in the assay on BT-549 breast; 99.1% in the assay on MDA-MB-435 melanoma; 103% in the assay on SW-620 colon; 98.7% with MCF7 breast; 98.3% with HCT-116 colon. For the same molecule, in the assay with KM12 colon, the growth is 103%.

Turning to `CC[C@H](C)[C@@H]1NC(=O)[C@H](Cc2ccc(O)cc2)N(C)C(=O)[C@H](Cc2ccccc2)NC(=O)CN(C)C(=O)[C@@H]2CCCN2C(=O)[C@@H](Cc2ccccc2)N(C)C(=O)[C@H](CC(C)C)NC1=O`, the growth with T-47D breast was 0.772% (active); in the assay with BT-549 breast, 69.7%; in the assay on MDA-MB-435 melanoma, -46.3% (active); in the assay on SW-620 colon it was 3.59% (active); in the assay with MCF7 breast, -25% (active); in the assay with HCT-116 colon, 1.24% (active). In the assay on KM12 colon, the growth was 1.4% (active).

As for `COc1ccc(/C=C(/c2ccccc2)[N+](=O)[O-])cc1`, the growth with T-47D breast is -64.5% (active); with BT-549 breast, -18.7% (active); in the assay with MDA-MB-435 melanoma it was -35.6% (active); with SW-620 colon it was -57.6% (active); in the assay on HCT-116 colon it was -71.6% (active); with HCC-2998 colon, -80.7% (active). Moreover, in the assay with KM12 colon, the growth was -36.2% (active).

As to `CN(C)CCCn1c2c(c3ccc(-c4ccn[nH]4)cc3c1=O)C(=O)c1ccccc1-2`, the growth in the assay on T-47D breast is 43.2%; in the assay on BT-549 breast, 56.1%; with MDA-MB-435 melanoma it was 78.4%; in the assay on SW-620 colon, 37.1%; in the assay on HCT-116 colon, 28.9%; in the assay with HCC-2998 colon, 53.8%. In addition, in the assay on KM12 colon, the growth is 18.1%.

As to `COc1ccc(C(O)c2cc3c(N)c(C(=O)Nc4ccc(Br)cc4)sc3nc2C)cc1` (centres undefined), the growth was 18.8% with T-47D breast; 50.8% in the assay with BT-549 breast; -39.8% (active) in the assay with MDA-MB-435 melanoma; 23.7% in the assay on SW-620 colon; 21% in the assay on HCT-116 colon; 46.7% in the assay on HCC-2998 colon. Also, in the assay on KM12 colon, the growth is 4.23% (active).

As for `CC(C)Cc1ccc(C(C)C(=O)NCc2c[nH]c3ccc(Cl)cc23)cc1` (centres undefined), the growth with T-47D breast is 69.8%; in the assay on BT-549 breast it was 88.8%; with MDA-MB-435 melanoma, 66.6%; in the assay on SW-620 colon, 90.9%; with HCT-116 colon, 85.9%; in the assay with HCC-2998 colon it was 103%. Also, the growth in the assay on KM12 colon is 83.5%.

Consider `O=C1c2ccccc2-c2c1c1c(NCCCO)nc3ccccc3c1n2Cc1ccccc1`, for which the growth in the assay on T-47D breast was 78.2%; in the assay on BT-549 breast, -37.7% (active); in the assay with MDA-MB-435 melanoma, 18.2%; with SW-620 colon, 25.2%; with HCT-116 colon, -57.3% (active); in the assay on HCC-2998 colon it was 26.1%. The growth with KM12 colon is 38.3%.

For `O=C(CSc1nc2sc3c(c2c(=O)n1Cc1ccccc1)CCCC3)N1CCN(c2ccccc2)CC1`, the growth is 80.9% in the assay on T-47D breast; 90.1% in the assay with BT-549 breast; 101% in the assay on MDA-MB-435 melanoma; 95.5% in the assay on MCF7 breast; 85.4% with HCT-116 colon; 103% in the assay with HCC-2998 colon.

Regarding `c1ccc(Cn2nc3c(c2-c2ccccc2)-c2oncc2CC3)cc1`, the growth with T-47D breast is 80.9%; in the assay with BT-549 breast it was 88%; with MDA-MB-435 melanoma it was 89.2%; in the assay on SW-620 colon, 106%; in the assay on HCT-116 colon, 94.2%; in the assay on HCC-2998 colon, 97.8%. Besides, in the assay with KM12 colon, the growth was 99.6%.
